“And” between values parts separate entries of the source, which are not always exact repeats. Equal entries are not always repeated. The panel holds about 79,000 compounds, 15% with a hit somewhere; the sample as a whole holds those more often. Some structures have more than one record in an assay (separate samples or runs), and their calls can disagree. The source made the active and inactive calls. Cut-off read from the data, not from the text of the source: active = growth inhibition above about 70%; inactive = the rest.
Key:
[1] = NCI Yeast Anticancer Drug Screen. Data for the rad50 strain (AID 155);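 note: 0% = growth of vehicle-only cultures of the same strain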; settings: S. cerevisiae rad50 strain growth inhibition; at 50.0 µM; stronger effect = higher value
How it was run: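 Compounds were tested on a yeast strain with an engineered DNA damage repair alteration; the reported value is growth inhibition normalised to vehicle treatment.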

[2] = NCI Yeast Anticancer Drug Screen. Data for the mec2-1 strain (AID 157); settings: S. cerevisiae mec2-1 strain, at 50.0 µM, stronger effect = higher value
How it was run: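 mec2-1 yeast strain, carrying an alteration in DNA damage repair or cell cycle control, was exposed to compounds; growth inhibition was measured relative to vehicle-treated controls.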

[3] = NCI Yeast Anticancer Drug Screen. Data for the sgs1 mgt1 strain (AID 161);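 note: 0% = growth of cultures given vehicle only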; settings: S. cerevisiae sgs1 mgt1 strain, at 50.0 µM, stronger effect = higher value
How it was run: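 Percent growth inhibition was derived by comparing compound-exposed mutant yeast with vehicle-exposed cultures. The strain carries alterations in DNA damage repair.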

[4] = NCI Yeast Anticancer Drug Screen. Data for the cln2 rad14 strain (AID 165);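 note: 0% = growth equal to vehicle treated cultures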; settings: S. cerevisiae cln2 rad14 strain, at 50.0 µM, stronger effect = higher value
How it was run: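 Yeast carrying cln2 and rad14 alterations (cell cycle control and DNA damage repair) were exposed to compounds. Growth inhibition was measured against vehicle-treated controls.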

[5] = NCI Yeast Anticancer Drug Screen. Data for the bub3 strain (AID 167); settings: S. cerevisiae bub3 mutant strain, at 50.0 µM, stronger effect = higher value
How it was run: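 Growth of a checkpoint-deficient yeast mutant is measured after compound exposure. Values represent inhibition relative to vehicle.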

[6] = NCI Yeast Anticancer Drug Screen. Data for the mlh1 rad18 strain (AID 175); settings: S. cerevisiae mlh1 rad18 strain growth inhibition; at 50.0 µM; stronger effect = higher value
How it was run: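 Growth inhibition of the yeast strain was measured after compound exposure and expressed relative to vehicle-treated controls. The strain carries defined defects in DNA damage repair.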

Row | Compound | growth inhibition [1] | growth inhibition [2] | growth inhibition [3] | growth inhibition [4] | growth inhibition [5] | growth inhibition [6]
1 | CCCCN(CCCC)CCCN | 13.2% (inactive) and 9.35% (inactive) | -1.45% (inactive) and -6.9% (inactive) | -18.9% (inactive) and -5.35% (inactive) | -11.6% (inactive) and 9.8% (inactive) | 6.5% (inactive) and -3.15% (inactive) | -9% (inactive) and 11.7% (inactive)
2 | O=c1nc(-c2ccccc2)cc(CC(O)(c2ccc(C(F)(F)F)cc2)c2ccc(Cl)c(Cl)c2)[nH]1 (stereo not drawn) | 1.8% (inactive) and 28.8% (inactive) | 15% (inactive) and 15.4% (inactive) | 5.55% (inactive) and 25.8% (inactive) | -17.8% (inactive) and -26.6% (inactive) | 25.7% (inactive) and 54.4% (inactive) | 8.35% (inactive) and 11.3% (inactive)
3 | O=C1c2ccccc2C(=O)c2c(O)ccc(O)c21 | 51.5% (inactive) and 39.8% (inactive) | 37.2% (inactive) and 11.2% (inactive) | 54.1% (inactive) and 21.6% (inactive) | 24.4% (inactive) and 33.8% (inactive) | 52% (inactive) and 28.9% (inactive) | 50.5% (inactive) and 13.8% (inactive)
4 | COc1ccc(NS(=O)(=O)c2ccccc2)cc1 | -3.55% (inactive) and -19.6% (inactive) | -2.7% (inactive) and -17.2% (inactive) | -3.2% (inactive) and -6.95% (inactive) | -20.7% (inactive) and -48.8% (inactive) | 1.55% (inactive) and 8.9% (inactive) | -6.3% (inactive) and -9.8% (inactive)
5 | OCCN1CCNCC1 | 4.4% (inactive) and -9.55% (inactive) | -0.5% (inactive) and -14.3% (inactive) | 4.95% (inactive) and -17.8% (inactive) | 8.3% (inactive) and -15.8% (inactive) | -23.5% (inactive) and 13.4% (inactive) | 1.75% (inactive) and -19.2% (inactive)
6 | CC(=O)c1c(O)c(C)c(O)c2c1OC1=CC(=O)C(C(C)=O)C(=O)C12C (stereo not drawn) | 30.6% (inactive) and 28.6% (inactive) and -0.1% (inactive) | 21% (inactive) and 17.2% (inactive) and -20.2% (inactive) | 28.4% (inactive) and 23.8% (inactive) and -25.1% (inactive) | 37% (inactive) and 23.2% (inactive) and -19.4% (inactive) | 30.4% (inactive) and 24.9% (inactive) and 12.6% (inactive) | 23.9% (inactive) and 31.6% (inactive) and -25.6% (inactive)
7 | Oc1ccc(-c2ccc(O)cc2)cc1 | 36.2% (inactive) and -18.6% (inactive) | 2.45% (inactive) and -3.75% (inactive) | 7.4% (inactive) and -17.4% (inactive) | 19.9% (inactive) and -27.9% (inactive) | 11.9% (inactive) and 12.9% (inactive) | 13.8% (inactive) and 19.3% (inactive)
8 | O=C(O)CCC(=O)c1cccs1 | 12.8% (inactive) and -5.4% (inactive) | 4.25% (inactive) and 19.6% (inactive) | 2.2% (inactive) and -4.45% (inactive) | -28.4% (inactive) and -5.5% (inactive) | -5.1% (inactive) and -25.4% (inactive) | -28.9% (inactive) and -21.1% (inactive)
9 | O=C(O)Cc1ccc(C2CCC(O)CC2)cc1 (stereo not drawn) | 2.75% (inactive) and 8.45% (inactive) | -5.35% (inactive) and -1.85% (inactive) | 3.05% (inactive) and 21.2% (inactive) | -17.8% (inactive) and -4.3% (inactive) | -0.15% (inactive) and 5.4% (inactive) | 0.9% (inactive) and 1% (inactive)
10 | Cc1ccc(N(O)C(C)(C)C)cc1 | -16.4% (inactive) and -2.35% (inactive) | -17.9% (inactive) and 7.6% (inactive) | -4.3% (inactive) and 3.05% (inactive) | -3.85% (inactive) and -1.2% (inactive) | -23.9% (inactive) and 13.8% (inactive) | 9.15% (inactive) and -11.9% (inactive)
11 | Cc1ccc(NC2=CC(=O)C(=O)c3ccccc32)cc1 | 30% (inactive) and 22.6% (inactive) and 45.2% (inactive) | 40.7% (inactive) and 36% (inactive) and 14.1% (inactive) | 25% (inactive) and 26.8% (inactive) and 32.3% (inactive) | 5.55% (inactive) and 8.9% (inactive) and 30.9% (inactive) | 25.1% (inactive) and 26.9% (inactive) and 54.6% (inactive) | 15.4% (inactive) and 60.9% (inactive) and 33.4% (inactive)
12 | Cc1ccc(C(O)c2nnc(C(O)c3ccc(C)cc3)nn2)cc1 (stereo not drawn) | 11.2% (inactive) and 33.9% (inactive) | 11.6% (inactive) and 29% (inactive) | -3.55% (inactive) and 71% (active) | 9.45% (inactive) and 16.4% (inactive) | 18.9% (inactive) and 21.2% (inactive) | 18.8% (inactive) and 40.5% (inactive)
13 | COC(=O)NC1C(=O)OC(C2OC2(C)C)C1(C)C (stereo not drawn) | -4% (inactive) and -2.5% (inactive) | -22.9% (inactive) and -12.8% (inactive) | -5.3% (inactive) and -32.8% (inactive) | 4.35% (inactive) and -7.9% (inactive) | -17.1% (inactive) and -31.4% (inactive) | -6.15% (inactive) and -27.4% (inactive)
14 | O=C1C(O)=C(Cl)C(=O)C(O)=C1Cl | 6.7% (inactive) and 13.6% (inactive) | 2.3% (inactive) and -26.3% (inactive) | -2.15% (inactive) and 25.3% (inactive) | -0.2% (inactive) and 5.3% (inactive) | 29.9% (inactive) and -11.3% (inactive) | -12.9% (inactive) and -3.2% (inactive)
15 | CC1(C)OC2OC(C(COS(C)(=O)=O)OS(C)(=O)=O)C(OS(C)(=O)=O)C2O1 (stereo not drawn) | 15.7% (inactive) and -9.65% (inactive) | 2.6% (inactive) and 9.75% (inactive) | 37.9% (inactive) and 10.2% (inactive) | 16.4% (inactive) and 20.6% (inactive) | 5.9% (inactive) and 1.45% (inactive) | 16.2% (inactive) and 8% (inactive)
16 | CCCOC(=O)c1ccc(OCC)cc1 | 22.4% (inactive) and -20.6% (inactive) | 8.2% (inactive) and -9.8% (inactive) | 12.6% (inactive) and 3.1% (inactive) | -8% (inactive) and -42.6% (inactive) | -11.2% (inactive) and -16.6% (inactive) | 15.2% (inactive) and -23.6% (inactive)
17 | COC(=O)C1OC(O[C@H]2CC[C@]3(C)[C@H]4CC=C5[C@@H]6CC(C)(C)CC[C@]6(C(=O)OC6OCC(O)C(O)C6OC6OC(C)C(OC7OCC(O)C(OC8OCC(O)C(O)C8O)C7O)C(OC7OCC(O)C(O)C7O)C6O)CC[C@@]5(C)[C@]4(C)CC[C@H]3C2(C)C)C(O)C(OC2OCC(O)C(O)C2O)C1O (stereo partly drawn) | 18.1% (inactive) and 22.6% (inactive) | 7.8% (inactive) and 16.5% (inactive) | 18.6% (inactive) and 23.1% (inactive) | 18.1% (inactive) and 18.7% (inactive) | 30.2% (inactive) and 22.7% (inactive) | 26.2% (inactive) and 38% (inactive)
18 | CC(=O)CCC1CC(=O)OC1(C)C (stereo not drawn) | -37.6% (inactive) and 0.75% (inactive) | -30% (inactive) and -11.2% (inactive) | -14.3% (inactive) and -15.4% (inactive) | 7.85% (inactive) and -5.75% (inactive) | -26.2% (inactive) and -5.35% (inactive) | -26.2% (inactive) and 23.8% (inactive)

From PubChem BioAssay (NCI)
